HPGD block – qHTS Assay for Inhibitors of HPGD (15-Hydroxyprostaglandin Dehydrogenase); 15-hydroxyprostaglandin dehydrogenase [NAD(+)] (Homo sapiens), P15428; purified HPGD, NADH fluorescence kinetic, PGE2 substrate; Potency, µM, without a hit: at the highest dose activity change, negative = inhibition, hits mostly inhibitors; 150,000 compounds, 4.3% hits; further: potency means the concentration at half of the fitted maximal effect
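NADH formation kinetics: reaction with 30 uM PGE2 and 1 mM NAD+ (final), 20 nM enzyme, Tris-HCl pH 8 with Tween 20, after 15 min compound preincubation at room temperature. Fluorescence change, last versus first of five reads.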
IMPase inh – qHTS Assay for Identifying the Cell-Membrane Permeable IMPase Inhibitors. Inositol monophosphatase 1 (Rattus norvegicus), P97697. CHO-M1 cells, IP1 accumulation, HTRF TR-FRET ratio. inhibition (IP1 accumulation), % at 46.1 µM. 120,000 tested, under 10 active. AID 901, 2007; active means well fitted curve in the direction sought with a large enough effect in the signal ratio, not every such curve was filed as active; inconclusive means small, poorly fitted or top-dose-only effect, or a change in a side signal; inactive means no such curve, though single readings can be large or run the other way; the % refers to the signal ratio;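 further: cells stimulated with carbachol in lithium chloride buffer; plate controls were DMSO basal wells for no effect and reference inhibitor wells for full effect; higher means more IMPase inhibition seen as more IP1 and lower FRET ratio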
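Carbachol-driven Gq signalling in CHO-M1 cells (2000/well) generates IP1. Compounds that block IMPase raise IP1 and so reduce the FRET signal from Eu-anti-IP1 and d2-IP1 after a 10 min room-temperature lysis.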
IMPase Li inh – qHTS Assay for Identifying the Cell-Membrane Permeable IMPase Inhibitors: Potentiation with Lithium. 210,000 compounds, 0.35% hits. CHO-M1 cells, IP1 TR-FRET (IP-One), carbachol + lithium. AID 1457, 2008. Potency, µM (top dose mostly 59.4 µM), for inactives: at the highest dose activity, negative = IMPase inhibition, actives largely listed as inhibitors; active means well fitted inhibition curve with a large enough effect; inconclusive means small, poorly fitted or top-dose-only effect; inactive means no such curve, though single readings can be large or run the other way;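 further: IP1 builds up when IMPase is blocked and the TR-FRET signal falls; potency means the concentration at half of the fitted maximal effect; plate controls were basal vehicle for no effect and high inhibitor control for full effect; nearly all actives have a fitted effect of over 50% in size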
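Lithium-sensitised IP1 accumulation assay; M1-expressing CHO cells treated 30 min at 37C with compound. Competitive antibody detection by time-resolved FRET followed a 10 min room-temperature lysis step.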
ALDH1A1 inh – qHTS Assay for Inhibitors of Aldehyde Dehydrogenase 1 (ALDH1A1); Aldehyde dehydrogenase 1A1 (Homo sapiens), P00352; Potency, µM (top dose mostly 75.3 µM), inactives show at the highest dose activity, negative = inhibition, actives largely listed as inhibitors; 220,000 compounds, 7.3% hits; Purified ALDH1A1, NADH fluorescence, propionaldehyde substrate;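 further: potency means the concentration at half of the fitted maximal effect; plate controls were no enzyme wells and a reference inhibitor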
Target sequence (P00352 whole entry, looked up): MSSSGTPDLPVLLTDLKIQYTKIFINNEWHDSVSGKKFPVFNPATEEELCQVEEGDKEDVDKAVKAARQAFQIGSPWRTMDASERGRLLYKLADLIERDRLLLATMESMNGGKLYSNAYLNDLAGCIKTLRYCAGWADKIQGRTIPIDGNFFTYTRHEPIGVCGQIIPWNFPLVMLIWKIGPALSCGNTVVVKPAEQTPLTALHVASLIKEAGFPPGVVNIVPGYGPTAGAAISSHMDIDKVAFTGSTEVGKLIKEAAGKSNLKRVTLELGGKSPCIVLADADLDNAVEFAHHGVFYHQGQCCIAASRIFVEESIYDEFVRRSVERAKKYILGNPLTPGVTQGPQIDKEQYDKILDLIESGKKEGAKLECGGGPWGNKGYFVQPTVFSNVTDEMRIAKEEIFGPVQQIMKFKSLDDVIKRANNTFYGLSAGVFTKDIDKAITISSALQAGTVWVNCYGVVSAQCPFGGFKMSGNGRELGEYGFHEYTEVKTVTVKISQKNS
PNC inhibitor – High Content Assay for Compounds that inhibit the Assembly of the Perinucleolar Compartment. PC3M PTB-GFP, PNC prevalence imaging, 16 h; hits give low values. activity change (PNC), negative = inhibition, % at 10 µM. 140,000 compounds, 3.1% hits. AID 2417, 2010;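 active means readout at or below -70, meaning at least 70% loss of cells showing the perinucleolar compartment, a nuclear body marking cancer cells; inconclusive means readout between -30 and a set limit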;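 further: plate controls were DMSO wells for no effect and camptothecin positive control wells for full effect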
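Compounds are pinned in duplicate onto adhered PC3M cells stably expressing GFP-tagged PTB and incubated 16 h at 37 C. Cells are then fixed, nuclei stained with Hoechst, and PNC-positive cells counted.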
The depositor's hits bear a star; ? = inconclusive; nt = no result given; [ ] = dose if it differs, or a comment. Hits are enriched below; roughly 11% of the tested compounds scored in any of these assays. Unless noted, the call rests on the fitted dose curve; in most records, active means well fitted inhibition curve with a large enough effect (not every such curve was filed as active); inconclusive means small, poorly fitted or top-dose-only effect, or another doubt; inactive means no such curve, though single readings can be large or run the other way. Unless noted, on the % scale 0 is the no-effect control and ±100 the full control effect.

SMILES	HPGD block	IMPase inh	IMPase Li inh	ALDH1A1 inh	PNC inhibitor
CN(C)c1ncc2nc(-c3cc(F)cc(F)c3)c(=O)n(Cc3cccs3)c2n1	?	nt	5.6µM*	?	nt
CCOC(=O)CC1=C(C(=O)OCC)C(c2cccs2)C(C#N)=C(N)O1 (configuration not stated)	-5%	-3	1%[38.3 µM]	-8%	-10
CCCCOc1cccc(C(=O)NC(=S)Nc2cccc(NC(=O)c3ccccc3Cl)c2)c1	-11%	nt	3%	2µM*	-10
Cc1ccc(C(=O)/C=C/NCc2ccc(F)cc2)cc1	-24%	nt	13%	14µM*	12
C[C@H]1Cc2c(-c3ccccc3)nc3c(c2CO1)CN(C(=O)c1cc(I)ccc1F)CC3	-1%	nt	8%	18%[13.5 µM]	nt
CCOc1ccc(CCNC(=O)COC(=O)/C=C/c2ccc(OCC#N)c(OC)c2)cc1OCC	-26%	nt	7%	?	?
Cc1ccc(C(=O)c2ccccc2C(=O)O)cc1C	nt	nt	1%	20%	nt
O=C(COc1ncnc2c(Cl)cc(Cl)cc12)NC1CCCCCC1	?	9	22µM*	-1%	-29
COC(=O)c1c(NC(=O)CCCOc2ccc(C)cc2)sc2c1C(C(=O)OC)CC2 (configuration not stated)	nt	13	nt	nt	nt
OCc1ccc(-c2ccc(-c3ccc(CO)s3)o2)s1	?	nt	-4%	?	nt
O=C(/C=C/c1ccc(S(=O)(=O)NCc2ccco2)cc1)NCc1ccccc1Cl	nt	6	nt	28µM*	-25
Cc1ccc(NC(=S)N/N=C/c2c(C)nn(-c3ccccc3)c2N2CCCC2)cc1	nt	-6	nt	?	-25
COc1ccc2c(=O)c(-c3ccccc3)c(C)oc2c1	-9%	-4	-15%[38.3 µM]	?	30
COc1ccc(-c2nc3cncnc3n(-c3ccccc3)c2=O)cc1	nt	nt	9%	3%	nt
Cc1nnc(SCC(=O)Nc2cccc(S(=O)(=O)N(C)c3ccccc3)c2)s1	0.022µM*	9	-11%	-2%	18
COc1ccc(Oc2ncc3nc(C)c(=O)n(CCc4ccccc4)c3n2)cc1	-5%	nt	-13%	0.22µM*	nt
O=c1c(S(=O)(=O)c2ccc(Cl)cc2)cn(Cc2ccccc2F)c2ccc(F)cc12	?	-2	-1%	-10%	-4
COc1ccc(OCC(=O)N/N=C(\C)CC(=O)Nc2ccc(OC)cc2[N+](=O)[O-])cc1	nt	nt	5%	20µM*	nt
C[C@@H]1CC2(OC3C[C@@]4(C)C5=CC[C@H]6C(C)(C)C(O[C@@H]7OC[C@@H](O)[C@H](O)[C@H]7O)CC[C@@]67C[C@@]57CC[C@]4(C)C31)OC(O)C1(C)OC21 (some centres not stated)	-8%	nt	4%	?	nt
COc1ccc(CNC(=O)c2sc(=S)n(-c3ccc(OC)cc3)c2N)cc1	32µM*	-6	26%[38.3 µM]	19µM*	?
COC(=O)CSC(C(=O)Nc1ccc(C)c(C)c1)c1ccccc1 (configuration not stated)	-23%	5	1%[38.3 µM]	10µM*	42
C#CC1(O)CC(C)N(C)C(C)C1 (configuration not stated)	-5%	0	18%[38.3 µM]	?	-91*
CCCCc1ccc(NC(=S)Nc2ccc(Cl)c(S(=O)(=O)N(C)C)c2)cc1	-12%	nt	2%	?	-119*
COC(=O)CN1C(=O)N/C(=C/c2cc3c(cc2OC)OCO3)C1=O	nt	nt	4%	7.9µM*	nt
O=C(Nc1ccc(N2CCCC2)c(Cl)c1)c1ccc(Br)o1	-30%	5	12%[38.3 µM]	19µM*	51
SMILES	HPGD block	IMPase inh	IMPase Li inh	ALDH1A1 inh	PNC inhibitor
S=C(NCc1ccccc1)N1CCn2cccc2C1c1cccnc1 (configuration not stated)	nt	nt	?	3.5µM*	nt
Cc1noc(C)c1CSc1ccccc1C(=O)Nc1nccs1	-12%	-6	?	19µM*	-17
CCCn1c(-c2ccc(F)cc2)nc2c(NCCN3CCSCC3)nc(C)nc21	-6%	nt	18%	?	nt
Cc1nn(-c2ccccc2)c(C)c1C(=O)OCC(=O)NC12CC3CC(CC(C3)C1)C2	-18%	8	-4%[38.3 µM]	8.9µM*	2
CC(C)(C)c1cc(/C=C(\C#N)C(N)=S)cc(C(C)(C)C)c1O	?	11	22%	2.8µM*	nt
COc1ccc(C(=O)CSc2ccc(-c3ccco3)nn2)cc1	-17%	-16	-2%	22µM*	?
CC(C)c1ccccc1NC(=O)Cn1cnc2c1c(=O)n(C)c(=O)n2C	nt	-3	nt	nt	nt
COc1ccc(CN(C(=O)/C=C/c2ccco2)C2CCS(=O)(=O)C2)cc1 (configuration not stated)	nt	nt	nt	14µM*	nt
O=C(Nc1cccc(F)c1)N1CCCC2(CCN(C(=O)c3cnccn3)CC2)C1	-9%	nt	8%	?	nt
CC[C@@H]1Cn2c(c3nc(-c4ccccc4)nc-3n(C)c2=O)N1	?	nt	4%	?	nt
COC(=O)c1c(NC(=O)c2ccc(N(C)S(=O)(=O)c3ccc(C)cc3)cc2)sc2c1CCCC2	?	nt	-6%	?	-28
CSc1nc2ccc(NS(=O)(=O)c3ccc4c(c3)OCCO4)cc2s1	-22%	1	-1%[38.3 µM]	-3%	15
Cn1c(-c2ccc(Cl)cc2)cnc1NCc1cc2c(cc1[N+](=O)[O-])OCO2	0%	-1	12%	14µM*	-13
COc1ccc(Br)cc1CNC(=O)C1CCN(S(=O)(=O)N2CCCCC2)CC1	-7%	3	1%[38.3 µM]	13µM*	78
COC(=O)c1ccc(NC(=O)C2CCCN2S(=O)(=O)c2ccc(OC)cc2)cc1 (configuration not stated)	-4%	13	15%	?	?
CCCc1cc2c(OC(=O)CC)c(-c3ccc(C(=O)OCC)o3)c(=O)oc2cc1OC	?	nt	-26%	?	?
O=C1/C(=C/N(C(=O)c2ccco2)c2ccc(Br)cc2)Sc2ccccc21	32µM*	nt	3%	?	172
COc1ccc(-n2c(=O)c(-c3ccccc3)nc3cnc(N4CCOCC4)nc32)cc1	nt	nt	1%	?	nt
Cc1ccc(S(=O)(=O)N2c3ccc(S(N)(=O)=O)cc3CC2C)cc1 (configuration not stated)	-6%	nt	0%	25µM*	-22
COc1ccc(Oc2ncc3nc(C)c(=O)n(Cc4ccc(F)cc4)c3n2)cc1	-19%	nt	12%	25µM*	nt
O=C(c1ccccc1)N1CCN(c2ncnc3sc4c(c23)CCC4)CC1	-14%	10	8%	1.3µM*	3
CC(C)(C)C1CCC(=NNC(=O)CN(c2ccccc2)S(=O)(=O)c2ccccc2[N+](=O)[O-])CC1 (configuration not stated)	-20%	nt	-6%	10µM*	26
O=C(NCc1ccco1)C(c1cccs1)N(C(=O)C1COc2ccccc2O1)c1cccc(O)c1 (configuration not stated)	-2%	6	13%	-12%	-116*
O=C(CCCCCn1c(=O)[nH]c2ccccc2c1=O)NCCCN1CCN(c2ccccc2F)CC1	-22%	10	41%[38.3 µM]	?	?

Compound activity: PubChem BioAssay, National Center for Advancing Translational Sciences (NCATS)
